This note sets out measurements from PubChem BioAssay.

Active and inactive are the calls of the source.

In experiment [1] the test system is PRMT1 (protein arginine N-methyltransferase 1). The experiment in a line: PRMT1 binders on small-molecule microarrays, primary screen, biochemical, small-molecule microarray, 635 nm fluorescence (AID 1088).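 Note: binding of Prmt1 protein to compounds spotted on small-molecule microarray slides.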 As to conditions: small-molecule microarray binding, higher = more signal.
Experiment [2] is described as follows: yeast growth modulation, basal conditions, primary screen, YJM789 clinical isolate, OD600, 24 h (AID 1089).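 Note: growth of clinical yeast isolate S. cerevisiae YJM 789 seeded 1000 cells per well; test concentration not given here.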 As to conditions: S. cerevisiae YJM789 growth, higher = more signal, called active from +8 up or from −8 down.
Experiment [3] in a line: fission yeast growth modulation, primary screen, strain 972, OD600, 24 h, no modulator (AID 1090).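 Note: basal condition with compound alone and no growth modifier present; test concentration not given here.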 As to conditions: S. pombe 972 growth, higher = more signal, called active from +8 up or from −8 down.
Experiment [4] in a line: S. cerevisiae growth modulation with rapamycin, primary screen, strain BY4716, OD600, 96 h (AID 1091). Note: test concentration not given here. Particulars: higher = more signal, called active from +8 up or from −8 down.
Experiment [5] concerns the target Torsin-1A-interacting protein 2 (Homo sapiens) (UniProt Q8NFQ8). The experiment in a line: LULL1 binders on small-molecule microarray, primary screen, cell lysate, human LULL1 lysate, 635/667 nm fluorescence (AID 1092).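 Note: probe is lysate of COS7 cells overexpressing human LULL1; score merges per-feature 667 nm fluorescence with signal-to-noise.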 Particulars: hLULL1 lysate binding, 635 nm fluorescence, higher = more signal.
A short description of experiment [6]: E. coli growth modulation, two-sided OD650, primary screen, E. coli filamentation project, strain DRC41, 24 h (AID 1093).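 Note: MC1000 strain lacking acrAB efflux and sulA so SOS filamentation is blocked; test concentration not given here.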 As to conditions: OD650, 24 h, higher = more signal, called active from +8 up or from −8 down.
A short description of experiment [7]: small-molecule microarray binders of probe aLefty2, primary screen, biochemical, biotinylated probe, 635/667 nm fluorescence (AID 1094).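 Note: score merges spot fluorescence near 667 nm with spot signal-to-noise ratio.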 As to conditions: higher = more signal.
The subject of experiment [8] is Noggin (protein binding on small-molecule microarray). The experiment in a line: Noggin binders on small-molecule microarray, primary screen, biochemical, 635/667 nm fluorescence (AID 1095).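 Note: score merges 667 nm feature fluorescence with signal to noise over triplicate slides.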 As to conditions: 635 nm fluorescence, higher = more signal.
Experiment [9] concerns the target Neurogenic locus notch homolog protein 3 (Homo sapiens) (UniProt Q9UM47). The experiment in a line: NOTCH3 binders on small-molecule microarray, primary screen, biochemical, 635/667 nm fluorescence (AID 1096). As to conditions: NOTCH3 binding, 635 nm fluorescence, higher = more signal.
Experiment [10] is described as follows: small-molecule microarray binders of probe aEGFR, primary screen, biochemical, biotinylated probe, 635/667 nm fluorescence (AID 1097).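 Note: probe is a biotinylated anti-EGFR antibody binding compounds printed on slides; score combines fluorescence near 667 nm and signal to noise of each spot.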 Particulars: higher = more signal.

Chain of Neurogenic locus notch homolog protein 3 (Homo sapiens) (Q9UM47 whole entry, looked up): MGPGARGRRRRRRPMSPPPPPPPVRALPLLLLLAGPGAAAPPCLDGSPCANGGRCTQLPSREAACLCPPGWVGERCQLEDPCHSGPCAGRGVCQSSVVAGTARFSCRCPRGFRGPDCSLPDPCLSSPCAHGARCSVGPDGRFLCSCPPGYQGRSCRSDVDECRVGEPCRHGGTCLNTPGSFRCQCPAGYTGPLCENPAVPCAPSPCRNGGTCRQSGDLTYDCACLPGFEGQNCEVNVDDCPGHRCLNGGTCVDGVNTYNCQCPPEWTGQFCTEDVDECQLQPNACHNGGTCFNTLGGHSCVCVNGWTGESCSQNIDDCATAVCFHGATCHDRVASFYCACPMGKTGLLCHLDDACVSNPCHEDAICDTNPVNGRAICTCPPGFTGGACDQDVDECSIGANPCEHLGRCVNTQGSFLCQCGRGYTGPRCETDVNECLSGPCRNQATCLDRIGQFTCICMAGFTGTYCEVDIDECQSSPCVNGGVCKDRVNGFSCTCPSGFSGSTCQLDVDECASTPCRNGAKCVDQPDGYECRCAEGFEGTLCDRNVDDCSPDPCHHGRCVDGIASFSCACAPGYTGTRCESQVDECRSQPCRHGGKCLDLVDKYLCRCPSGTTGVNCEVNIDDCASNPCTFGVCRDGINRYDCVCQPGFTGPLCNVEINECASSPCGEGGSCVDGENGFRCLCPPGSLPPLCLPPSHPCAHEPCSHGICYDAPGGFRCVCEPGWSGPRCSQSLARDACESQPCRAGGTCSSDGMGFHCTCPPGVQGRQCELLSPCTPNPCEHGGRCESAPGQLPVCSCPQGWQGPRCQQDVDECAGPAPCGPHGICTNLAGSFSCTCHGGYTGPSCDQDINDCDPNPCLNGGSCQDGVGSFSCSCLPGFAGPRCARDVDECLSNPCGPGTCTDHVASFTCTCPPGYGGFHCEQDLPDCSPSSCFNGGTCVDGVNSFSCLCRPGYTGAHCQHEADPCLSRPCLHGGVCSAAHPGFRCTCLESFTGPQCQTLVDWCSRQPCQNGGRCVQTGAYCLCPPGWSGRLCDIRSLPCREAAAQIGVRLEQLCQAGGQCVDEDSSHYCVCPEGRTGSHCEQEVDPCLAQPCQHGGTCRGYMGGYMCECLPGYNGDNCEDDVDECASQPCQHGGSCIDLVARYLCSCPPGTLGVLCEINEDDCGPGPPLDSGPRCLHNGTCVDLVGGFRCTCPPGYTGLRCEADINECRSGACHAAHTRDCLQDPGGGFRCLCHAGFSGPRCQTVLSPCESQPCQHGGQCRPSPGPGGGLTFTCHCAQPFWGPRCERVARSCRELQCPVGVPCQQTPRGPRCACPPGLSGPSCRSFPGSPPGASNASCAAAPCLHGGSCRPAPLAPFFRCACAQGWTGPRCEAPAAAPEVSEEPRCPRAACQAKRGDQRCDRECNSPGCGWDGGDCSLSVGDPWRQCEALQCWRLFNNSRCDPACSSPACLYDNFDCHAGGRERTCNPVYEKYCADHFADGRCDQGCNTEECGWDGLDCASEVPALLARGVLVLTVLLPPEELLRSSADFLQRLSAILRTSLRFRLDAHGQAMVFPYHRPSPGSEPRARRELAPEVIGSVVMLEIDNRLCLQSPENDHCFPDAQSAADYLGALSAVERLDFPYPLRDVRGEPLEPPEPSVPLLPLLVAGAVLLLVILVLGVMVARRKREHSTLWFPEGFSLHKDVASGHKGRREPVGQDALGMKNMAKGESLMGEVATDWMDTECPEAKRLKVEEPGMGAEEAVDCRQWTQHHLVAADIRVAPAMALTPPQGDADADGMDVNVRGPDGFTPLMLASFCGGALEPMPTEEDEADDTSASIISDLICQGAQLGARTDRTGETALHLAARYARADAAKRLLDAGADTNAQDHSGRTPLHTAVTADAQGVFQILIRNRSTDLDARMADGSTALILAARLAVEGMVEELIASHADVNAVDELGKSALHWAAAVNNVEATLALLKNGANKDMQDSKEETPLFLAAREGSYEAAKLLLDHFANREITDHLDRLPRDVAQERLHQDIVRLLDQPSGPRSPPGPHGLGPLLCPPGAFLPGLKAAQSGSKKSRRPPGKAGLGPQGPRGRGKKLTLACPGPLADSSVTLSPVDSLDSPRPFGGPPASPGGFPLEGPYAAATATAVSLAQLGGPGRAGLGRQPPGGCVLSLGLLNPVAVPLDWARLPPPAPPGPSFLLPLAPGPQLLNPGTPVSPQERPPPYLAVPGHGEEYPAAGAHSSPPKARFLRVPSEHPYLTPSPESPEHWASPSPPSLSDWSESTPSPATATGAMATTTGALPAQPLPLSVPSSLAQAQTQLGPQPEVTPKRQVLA
Chain of Torsin-1A-interacting protein 2 (Homo sapiens) (Q8NFQ8 whole entry, looked up): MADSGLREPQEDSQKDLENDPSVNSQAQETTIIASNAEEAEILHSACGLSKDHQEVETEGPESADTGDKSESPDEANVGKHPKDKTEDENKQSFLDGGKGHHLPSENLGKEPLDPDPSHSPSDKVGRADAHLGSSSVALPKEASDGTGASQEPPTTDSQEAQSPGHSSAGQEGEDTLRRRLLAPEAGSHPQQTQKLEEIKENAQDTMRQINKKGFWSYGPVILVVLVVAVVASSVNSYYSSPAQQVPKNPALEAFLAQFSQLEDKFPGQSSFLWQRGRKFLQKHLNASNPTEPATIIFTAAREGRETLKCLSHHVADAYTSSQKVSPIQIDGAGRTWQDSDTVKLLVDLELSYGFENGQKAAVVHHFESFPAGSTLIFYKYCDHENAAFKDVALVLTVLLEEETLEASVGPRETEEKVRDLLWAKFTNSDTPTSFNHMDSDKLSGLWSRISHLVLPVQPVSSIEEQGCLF

On to `CCOC(=O)C1=CC[C@@H](c2ccc(C(F)(F)F)cc2)N(S(=O)(=O)c2ccc(C)cc2)[C@H]1c1ccccc1`, for which the composite z-score in experiment [1] was 1.49; in [5], 2.92; in [7] it was 0.285; in experiment [8], 0.496; in experiment [9], 1.05; in experiment [10], 0.208. The z-score was -0.641 (inactive) in experiment [2], -0.482 (inactive) in [3], 0.363 (inactive) in experiment [4] and -0.617 (inactive) in [6].

As to `COC(=O)[C@@]1(Cc2ccccc2)[C@H]2c3cc(C(=O)N4CCCC4)n(Cc4c(CO)[nH]cc(C)c4=O)c3C[C@H]2CN1C(=O)c1ccccc1`, the composite z-score in experiment [1] was 0.138; in [5] it was 3.18; in experiment [7] it was 0.539; in experiment [8], -0.218; in experiment [9] it was 0.12; in experiment [10], 0.0478. Further, the z-score in [2] is -0.0602 (inactive); in [3], 0.94 (inactive); in [4], 0.171 (inactive); in experiment [6] it was -0.799 (inactive).

As to `CC(=CC1CCCCC1)[C@@H](NC(=O)c1cccnc1)c1ccc(-c2ccccc2)cc1`, the composite z-score is -0.0028 in experiment [1]; 1.16 in [5]; -0.0042 in experiment [7]; -0.18 in experiment [8]; 0.298 in experiment [9]; -0.222 in experiment [10]. The z-score in [2] is 1.36 (inactive); in experiment [3] it was 0.92 (inactive); in [4] it was 2.06 (inactive); in experiment [6] it was -2.18 (inactive).

For the molecule `O=C1O[C@@H](c2ccccc2)[C@@H](c2ccccc2)N2[C@@H](c3ccccc3OCCO)[C@]3(C(=O)Nc4ccc(C#CC5(O)CCCCCC5)cc43)[C@@H](C(=O)N3CCN(c4ncccn4)CC3)[C@H]12`, the composite z-score was 1.55 in experiment [1]; 2.9 in experiment [5]; -0.122 in experiment [7]; 0.662 in experiment [8]; 0.821 in [9]; -0.0542 in experiment [10]. In addition, the z-score in experiment [2] was 3.08 (inactive); in experiment [3], 0.961 (inactive); in experiment [4], 7.62 (inactive); in experiment [6], 1.21 (inactive).

For `C=CC1c2cc(O)c(OC)cc2CCN1Cc1cccc(OC(F)(F)F)c1` (stereo not given), the composite z-score is 1.22 in experiment [1]; 3.88 in [5]; -0.129 in [7]; -0.0799 in experiment [8]; -0.344 in [9]; -0.125 in experiment [10]. For the same molecule, the z-score in [2] was -26 (active); in [3] it was -20.2 (active); in experiment [4] it was -3.13 (inactive); in experiment [6] it was 0.148 (inactive).

Consider `CC(C)C(=C=CC[C@H](O)c1ccc(CO)o1)CCO`, for which the composite z-score in experiment [1] is 1.52; in [5] it was 1.51; in experiment [7], -0.28; in experiment [8], 0.679; in [9], 0.787; in [10], -0.14. For the same molecule, the z-score in [2] is -0.0662 (inactive); in [3], -0.697 (inactive); in experiment [4], -0.536 (inactive); in experiment [6], -0.253 (inactive).

Take `CC(C)[C@@H](C(=O)O)n1cc(C2(O)CCCCC2)nn1`: the composite z-score in [1] was 0.629; in experiment [5], 1.02; in experiment [7], -0.132; in [8], 0.731; in experiment [9], 1.05; in [10] it was -0.02. Besides, the z-score in [2] was -0.791 (inactive); in experiment [3], 0.462 (inactive); in experiment [4], -1.12 (inactive); in [6] it was 0.616 (inactive).

`NC(=O)N1C(=O)C2C(C1=O)C1C=C(CCCO)C2C(C2CC2)N1Cc1cc2c(cc1Br)OCO2` (stereo not given): the composite z-score in [1] is -0.918; in experiment [5] it was 1.36; in experiment [7], -0.0778; in experiment [8] it was -0.0543; in [9], 0.325; in [10] it was -0.13. The z-score in experiment [2] is -1.07 (inactive); in experiment [3], -0.435 (inactive); in experiment [4], -1.22 (inactive); in experiment [6], -0.331 (inactive).

Consider `CCOc1ccc(N2C(=O)CSC2c2cccc([N+](=O)[O-])c2)cc1` (stereo not given), for which the composite z-score in experiment [1] was 0.971; in experiment [5], 1.63; in [7], -0.0555; in experiment [8], 0.154; in experiment [9], 0.699; in experiment [10] it was -0.0697. Also, the z-score in experiment [2] was 0.493 (inactive); in experiment [3], 0.527 (inactive); in experiment [4], 0.712 (inactive); in experiment [6] it was 1.01 (inactive).

Turning to `COc1ccc([Si](C)(C)[C@@H]2[C@@H](CC(=O)N3Cc4ccccc4C[C@H]3CO)O[C@]3(C(=O)N(Cc4cccc(N5CCC5=O)c4)c4ccccc43)[C@H]2C)cc1`, the composite z-score in [1] was 1.55; in experiment [5], 1.95; in experiment [7], -0.0963; in experiment [8], 0.954; in [9], 0.87; in [10], 0.0227. Further, the z-score in experiment [2] is 0.0342 (inactive); in experiment [3], 0.589 (inactive); in experiment [4], 1.59 (inactive); in experiment [6], -0.509 (inactive).

As for `COCCOC(=O)N1C(=O)[C@@]2(c3cc(C#CC4(O)CCCCCC4)ccc31)[C@H](C(=O)Nc1nc3ccccc3s1)[C@H]1C(=O)O[C@H](c3ccccc3)[C@H](c3ccccc3)N1[C@@H]2c1ccccc1OCCO`, the composite z-score was 1.55 in experiment [1]; 2.89 in experiment [5]; -0.0575 in experiment [7]; 1.38 in [8]; 1.11 in experiment [9]; 0.0857 in [10]. Further, the z-score in experiment [2] is 0.976 (inactive); in experiment [3] it was 0.249 (inactive); in experiment [4], 2.12 (inactive); in experiment [6] it was 1.26 (inactive).

Regarding `C#CCN1[C@H](/C=C/C2CC2)[C@H](Cc2ccccc2)OC(=O)[C@@H]1Cc1ccccc1`, the composite z-score in [1] was 0.663; in [5], 0.613; in experiment [7], -0.102; in [8] it was 0.792; in [9] it was 0.0922; in experiment [10] it was -0.118. For the same molecule, the z-score in experiment [2] was -0.651 (inactive); in [3] it was 0.241 (inactive); in [4], 0.79 (inactive); in [6] it was -0.714 (inactive).

On to `COC(=O)[C@@]1(Cc2ccc(OC)cc2)[C@H]2c3cc(C(=O)N4CCCC4)n(CCCNc4ncc(C(F)(F)F)cc4Cl)c3C[C@H]2CN1C(=O)c1ccccc1`, for which the composite z-score in experiment [1] turned out to be 0.0457; in experiment [5], 1.8; in experiment [7], 0.987; in experiment [8], 0.341; in experiment [9] it was 0.656; in experiment [10] it was 0.939. Moreover, the z-score in [2] is -0.496 (inactive); in experiment [3], 1.11 (inactive); in [4], 1.35 (inactive); in experiment [6] it was -0.537 (inactive).

With `NCCCCCNC(=O)[C@H]1C[C@H]2C(=O)N[C@@H](Cc3ccccc3)C(=O)N2[C@H]1c1cccc(OCCO)c1`, the composite z-score is 0.788 in experiment [1]; 1.6 in [5]; 0.662 in [7]; -0.0079 in experiment [8]; 0.478 in experiment [9]; 0.0115 in [10]. Also, the z-score was 0.693 (inactive) in [2], -1.42 (inactive) in [3], -0.763 (inactive) in experiment [4] and 0.631 (inactive) in [6].

Regarding `C=CCOC(=O)[C@H]1[C@@H]2C(=O)O[C@@H](c3ccccc3)[C@@H](c3ccccc3)N2[C@@H](c2ccc(OCCOC(=O)[C@@H]3C[C@@H]4C(=O)N5CCC[C@H]5C(=O)N4[C@@H]3c3cccc(OCCO)c3)cc2)[C@]12C(=O)Nc1ccc(I)cc12`, the composite z-score in experiment [1] is 1.56; in experiment [5], 2.09; in experiment [7], -0.117; in [8], 1.86; in [9] it was 1.08; in [10], 0.0032. In addition, the z-score in experiment [2] was 0.151 (inactive); in [3] it was 1.04 (inactive); in [4], 2.23 (inactive); in experiment [6], -0.443 (inactive).
